# RORgamma inh – qHTS for inhibitors of ROR gamma transcriptional activity. Nuclear receptor ROR-gamma (Mus musculus), P51450. actives 5.4% (n = 310,000). Drosophila S2 Gal4-RORgamma UAS-luciferase reporter, 20 h. Potency, µM (doses to about 53.6 µM), inactives show at the highest dose activity change, negative = inhibition, most hits filed as inhibitors. AID 2551, 2010; further: on the % scale 0 is the no-effect control and ±100 the full control effect; nearly all actives have a fitted effect of over 60% in size
# Target sequence (P51450 whole entry, looked up, the tested form may be a part): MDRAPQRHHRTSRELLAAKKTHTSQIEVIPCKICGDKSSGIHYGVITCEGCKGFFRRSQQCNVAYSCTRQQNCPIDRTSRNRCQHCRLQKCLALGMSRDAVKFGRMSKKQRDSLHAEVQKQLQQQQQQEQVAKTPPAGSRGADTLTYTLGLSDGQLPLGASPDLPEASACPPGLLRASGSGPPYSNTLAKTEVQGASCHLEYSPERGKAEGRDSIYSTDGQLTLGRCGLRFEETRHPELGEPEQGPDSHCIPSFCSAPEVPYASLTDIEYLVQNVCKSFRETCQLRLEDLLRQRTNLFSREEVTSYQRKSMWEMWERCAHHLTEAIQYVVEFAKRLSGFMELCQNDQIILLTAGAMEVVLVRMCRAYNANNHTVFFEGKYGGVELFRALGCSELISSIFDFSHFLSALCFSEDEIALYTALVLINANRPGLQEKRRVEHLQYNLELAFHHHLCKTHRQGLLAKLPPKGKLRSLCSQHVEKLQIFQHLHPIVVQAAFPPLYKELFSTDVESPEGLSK
#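 ROR gamma transcriptional activity was tracked as Gal4-UAS luciferase output in stably transfected Drosophila Schneider cells, with compound added 1 hr before 700 uM copper sulfate induction and a 20 hr ambient-temperature incubation.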
# SW480 rereplic – A quantitative high throughput screen for small molecules that induce DNA re-replication in SW480 colon adenocarcinoma cells; SW480 DNA re-replication, Hoechst DNA content imaging, 48 h; AID 624297, 2012; actives 1.8% (n = 340,000); Potency, µM (titrated, usually from 46.1 µM), for inactives: top-dose re-replication activation, usual class: activators; further: % of control where 0% means no effect; nearly all actives have a fitted effect of over 55% in size
#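 250 cells/well; 23 nL cpd via pin tool; 48 hr, 37 C, 5% CO2; Hoechst 40 min; imager read of total nuclear intensity, ex 405/em 500-530 nm.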
# MCF10A rerep – A quantitative high throughput screen for small molecules that induce DNA re-replication in MCF 10a normal breast cells. MCF 10A DNA re-replication, Hoechst nuclear intensity, 48 h. Potency, µM (top dose mostly 46.1 µM), without a hit: at the highest dose activity, positive = re-replication, actives largely listed as activators. actives 2.9% (n = 350,000). AID 624296, 2012; further: % of control where 0% means no effect; nearly all actives have a fitted effect of over 50% in size
# KB-3-1 cytotox – qHTS assay for MDR1-selective chemotherapeutics: Primary screen using the parental adenocarcinoma cell KB-3-1; KB-3-1 viability, CellTiter-Glo ATP luminescence, 72 h; Potency, µM (series often up to 46.1 µM), most hits filed as cytotoxic; actives 1.4% (n = 400,000); AID 1347075, 2019; further: on the % scale 0 is the no-effect control and ±100 the full control effect; nearly all actives have a fitted effect of over 60% in size
#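 Parental KB-3-1 viability, qHTS format: 72 h compound exposure, 37 °C; CellTiter-Glo; media-only wells and DMSO plates as controls; concentration-effect fits on corrected data.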
# Gal4-VP16 FLuc – VP16 counterscreen qHTS for inhibitors of ROR gamma transcriptional activity. Drosophila S2 Gal4-VP16 UAS-luciferase, luminescence, 20 h. Potency, µM (series often up to 53.6 µM), without a hit: at the top dose activity, negative = inhibition, most hits filed as inhibitors. actives 3.5% (n = 310,000);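 further: Gal4-VP16 expression switched on by copper sulfate through the metallothionein promoter; on the % scale 0 is the no-effect control and ±100 the full control effect; nearly all actives have a fitted effect of over 50% in size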
# KB-V1 MDR tox – qHTS assay for MDR1-selective chemotherapeutics: Primary screen using the drug-selected MDR subline cells KB-V1; KB-V1 MDR cells viability, CellTiter-Glo, 72 h; AID 1347076, 2019; Potency, µM (doses to about 46.1 µM), usual class: cytotoxic; actives 3.4% (n = 400,000); further: on the % scale 0 is the no-effect control and ±100 the full control effect; nearly all actives have a fitted effect of over 60% in size
#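 KB-V1, DMEM (no phenol red) + 10% FBS; cpd pin-transferred, titration series; 72 h, 37 degrees C; CellTiter-Glo, luminescence. Data normalized, curve-fit.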
# * hit, by the source's call; i = inactive; u = inconclusive; x = not tested or not shown; [ ] = another dose, or the depositor's remark. An excerpt weighted towards active compounds, which were near 10% of everything screened. The call rests on the fitted dose curve; in most records, active means well fitted curve in the direction sought with a large enough effect; inconclusive means small, poorly fitted or top-dose-only effect, or another doubt; inactive means no such curve, though single readings can be large; an effect the other way counts as inactive or inconclusive. Potency means the concentration at half of the fitted maximal effect.
SMILES,RORgamma inh,SW480 rereplic,MCF10A rerep,KB-3-1 cytotox,Gal4-VP16 FLuc,KB-V1 MDR tox
CCN=c1scc(C)n1/N=C/c1cc(Br)c(O)c(Br)c1,-22.0%,-3.2%,20.6µM*,u,4.2%,u
CCCC(=O)OCCNc1cc(Sc2nccn2C)c2nonc2c1[N+](=O)[O-],5.62µM*,19.8%,u,u,5.01µM*,i
Cc1ccc(/C=C2/NC(=O)N(Cc3ccccc3F)C2=O)s1,7.5%,13.4%,u,i,-7.2%,u
CCN(C(=O)CSc1ccc2ccccc2n1)C1CCCCC1,x,2.6%,u,u,x,18.4µM*
COc1cc(OC)cc(-n2c(=O)c3ccccc3n(Cc3ccccc3C#N)c2=O)c1,x,x,x,i,x,i
CC(C)OC(=O)C1=C(N)N2C(=O)CSC2=C(C(=O)OC(C)C)C1,10µM*,-0.5%,17.3%,i,-5.1%,i
Cc1onc(-c2ccccc2Cl)c1C(=O)OCC(=O)N1CCN(c2ccccc2)CC1,x,-4.0%,u,i,x,8.2µM*
CCCOc1ncnc2c1[nH]c1ccccc12,-3.0%,-0.5%,u,u,u,u
CSC1=N/C(=C\c2cccnc2)C(=O)N1c1ccccc1,34.6%[10 µM],-1.2%,-9.8%,i,13.5%,i
C=CCC(CC=C)(NC(=O)c1ccccc1)c1ccccc1,-14.7%,-4.4%,-14.8%,i,17.8µM*,i
Cc1cccc(NC(=O)c2ccc(Cn3nc(N4CCN(c5ccccc5)CC4)ccc3=O)o2)c1C,x,x,x,i,x,u
C/C(=N\NC(=O)C1COc2ccccc2O1)c1ccc(Cl)s1 (stereo unspecified),6.31µM*,-6.3%,5.0%,i,17.8µM*,i
O=C(NNc1nc2ccccc2s1)c1ccccc1F,u,1.9%,u,i,u,u
O=C(COc1ccc(F)cc1)Nc1nccs1,10µM*,-8.8%,0.1%,i,-8.8%,i
Cc1ccc(CCNC(=O)C(NS(=O)(=O)c2ccc3c(c2)oc(=O)n3C)C(C)C)cc1 (stereo unspecified),x,x,x,i,x,i
CCC(C)n1c(=S)[nH]c2c(sc3ccc([N+](=O)[O-])cc32)c1=O (stereo unspecified),0.631µM*,1.8%,u,u,1.26µM*,u
O=C(N[C@@H](Cc1ccccc1)C(=O)OCc1ccccc1)c1nc[nH]c1C(=O)NCc1ccccc1,10µM*,1.2%,10.3%,i,u,i
Cc1c(N)cc[n+](CC(=O)c2ccccc2)c1C,-7.5%,u,-14.1%,5.17µM*,13.6%,u
NC(=O)N/N=C/c1sc(N2CCCCC2)nc1-c1cccs1,x,20.6µM*,23.1µM*,i,x,u
CCOC(=O)c1cc(-c2ccc(C)cc2)n(CCCC(=O)Nc2cc(C)ccc2C)c1,x,x,x,i,x,i
COc1ccc(/C=N/NC(=O)C(=O)N2CCCCCC2)cc1,4.8%,-16.5%,20.4%,i,2.7%,i
C[C@H](NC(=O)c1nc[nH]c1C(=O)N[C@@H](C)C(=O)OCc1ccccc1)C(=O)OCc1ccccc1,12.6µM*,-15.3%,1.6%,u,u,i
Cn1cc(/C=N/NC(N)=S)c2ccccc21,u,0.2%,-2.0%,u,22.4µM*,i
C=CCNC(=O)/C(C#N)=C/c1ccccc1Cl,-41.0%,-139.9%,12.4%,i,6.2%,i
CC(=O)OC1CCC2(C)C(=CCC3C2CCC2(C)C3C[C@@H]3O[C@]32C(C)=O)C1 (stereo partly specified),15.6%,x,x,x,-1.1%,x

# Assay outcomes: PubChem BioAssay, National Center for Advancing Translational Sciences (NCATS)
